Source: PubChem BioAssay AID1259417 (TB Discovery Research, Infectious Disease Research Institute, 2018)
About 760 (69%) of roughly 1,100 compounds were called active. No rule for the calls is given here. The set was probably picked from earlier hits. This is one part of the list.

Assay: M. tuberculosis growth inhibition, HTS (AID 1259417);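 also: bacteria grown with compound for 5 days at 37 °C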
Conditions: stronger effect = higher value, concentration not given here
[1] = M. tuberculosis DsRed fluorescence growth inhibition
[2] = M. tuberculosis growth inhibition

Compound | inhibition [1] | inhibition [2]
Cc1cccc2sc(NNC(=O)c3cc4ccccc4oc3=O)nc12 | 47.1% (active) | 89%
CCCCc1cc(=O)oc2cc(OCC(=O)OCc3ccccc3)c(Cl)cc12 | 33.1% (active) | 73.7%
COc1cccc(C(=O)Nc2sc3c(c2C(N)=O)CCCCCC3)c1 | -2.93% (inactive) | -15.5%
Cc1ccc(S/C=C\C(=O)c2ccccc2)cc1 | 36.8% (active) | 37.6%
COc1cccc(-c2nnc(NC(=O)C=Cc3cccs3)o2)c1 | -4.21% (inactive) | 4.98%
Cc1ccc(-c2nnc(NC(=O)c3c(F)cccc3F)o2)c(C)c1 | 2.49% (inactive) | -10.3%
CCCCOc1ccc(C(=O)Nc2nnc(-c3ccncc3)o2)cc1 | 18.1% (active) | 42.4%
O=S1(=O)C=CC2ON=C(c3ccc(C(F)(F)F)cc3)C21 (stereo unspecified) | 99.5% (active) | 96.8%
COc1ccc(CCNC(=S)N2CCN(CC=Cc3ccccc3)CC2)cc1OC | 20.3% (inactive) | 12.5%
O=C(Nc1nnc(C2=COCCO2)o1)c1cccc(Cl)c1 | 12.5% (inactive) | 27.2%
Cc1sc(NC(=O)c2cc3ccccc3oc2=O)c(C(=O)OC(C)C)c1C | 6.18% (inactive) | 28.3%
O=C(CSc1nnc(SCc2cccc3ccccc23)s1)Nc1ccccc1F | 3.26% (active) | 43.1%
COC(=O)C(C)Oc1ccc(-c2nccc(-c3cccs3)n2)cc1 (stereo unspecified) | 43.6% (active) | 69.4%
O=C(CCNc1ccc(Cl)c(C(F)(F)F)c1)c1cccs1 | 10.9% (active) | 35.4%
CCOC(=O)C=CC(=O)Nc1nc(-c2ccccc2)cs1 | 41.3% (active) | 56%
Cc1cccc(C(=O)N2N=C(c3ccc(Br)cc3)CC2(O)C(F)(F)F)c1 (stereo unspecified) | 12.2% (active) | 41%
c1ccc(CN2CCN(c3nc(-c4ccccc4)nc(-n4ccnc4)n3)CC2)cc1 | 2.46% (inactive) | -9.34%
CCSc1ccc(C(=O)Nc2nnc(-c3ccco3)o2)cc1 | 83.8% (active) | 91.8%
Cc1cc(C)c2c(c1)c(-c1ccccc1)c(-c1ccccc1)n2CC(O)CN1CCN(CCO)CC1 (stereo unspecified) | 48.4% (active) | 39.3%
CCCCOc1ccc(S(=O)(=O)Nc2ccc(I)cc2)cc1 | -1.45% (inactive) | 17.1%
Cc1nn(-c2nc3ccccc3[nH]2)c(N)c1-c1ccccc1 | 50.6% (active) | 84.2%

Compound | inhibition [1] | inhibition [2]
COC(=O)CSc1nnc(-c2ccc(Cl)cc2)o1 | 61.4% (active) | 85%
O=Cc1ccc2oc3nc4n(c(=O)c3c(=O)c2c1)CCCS4 | 96.9% (active) | 95.6%
COc1ccc(NC(=O)c2ccc(C#CC(C)(C)O)s2)cc1 | 58.8% (active) | 31.9%
CCOC(=O)c1sc(NC(=O)NC2CCCCC2)cc1C | 100% (active) | 96.2%
CCOC(=O)CSc1nc(C#N)c(SCC(=O)OCC)s1 | 31.4% (active) | 80.2%
Cc1ccc(-c2nnc(NC(=O)c3ccc(Br)s3)o2)c(C)c1 | 83.8% (active) | 75.7%
CC(=O)c1cccc(Nc2nc(-c3ccccn3)cs2)c1 | 70.5% (active) | 74.6%
O=C(CCOc1ccccc1)Nc1nnc(-c2cc(Cl)ccc2Cl)o1 | 1.59% (inactive) | -1.65%
COC(=O)c1ccc(OCC(=O)Nc2ccccc2F)cc1 | 14.1% (active) | 74.2%
O=C(Nc1ccccc1Br)c1ccc([N+](=O)[O-])o1 | 64% (active) | 42.2%
COC(=O)COc1ccc2c(=O)c(-c3ccc(Cl)cc3)coc2c1 | 78.7% (active) | 94.8%
CCOC(=O)c1c(NC(=O)c2cccc([N+](=O)[O-])c2)sc(CC)c1-c1ccccc1 | 4.19% (inactive) | -29.7%
O=C(Oc1ccc(Cl)cc1)c1ccc(S(=O)(=O)c2ccc(Cl)cc2)cc1 | 55.3% (active) | 74.8%
CCc1ccc(OCC(=O)NNC(=O)c2cnccn2)c(Br)c1 | 93.6% (active) | 95.4%
O=C(Nc1nnc(-c2ccccc2)o1)c1ccco1 | 20.9% (active) | 32.7%
O=C(COc1ccc2c(-c3ccccc3)cc(=O)oc2c1)OC1CCCCC1 | 11.7% (active) | 53.3%
CCOC(=O)C(C#N)=Cc1ccc(-c2ccc(F)cc2)o1 | 2.37% (active) | 87.5%
O=C(C[n+]1cc(-c2ccc(Cl)c(Cl)c2)n2c1CCC2)N1c2ccccc2Sc2ccccc21 | 37.7% (active) | 43.1%
CC1CCC(C(C)C)C(OC(=O)Cn2c(-c3ccc(F)cc3)[n+](C)c3ccccc32)C1 (stereo unspecified) | 94.3% (active) | 97.5%
CC(C)(C)C(=O)/C=C/Nc1ccccc1O | 99.2% (active) | 98.5%
COc1ccc(-c2cc(C(=O)NN=CC=Cc3ccccc3OC)[nH]n2)cc1 | 9.99% (active) | 65%

Compound | inhibition [1] | inhibition [2]
Cc1ccc(C(=O)N2CCN(c3ccc(NC(=O)COc4c(C)cc(C)cc4Br)cc3)CC2)cc1 | -0.254% (inactive) | -20.4%
Cc1ccc(Sc2ccc(C=O)o2)cc1 | -0.277% (inactive) | 24.1%
CCOC(=O)COc1ccc2cc(-c3ccc(OC)c(OC)c3)c(=O)oc2c1 | 43.5% (active) | 53.6%
CC1CCCN(c2ccc([N+](=O)[O-])s2)C1 (stereo unspecified) | 97.6% (active) | 99.3%
Cc1ccc(C(=O)Nc2sc(C)c(C)c2C(N)=O)cc1I | 3.89% (inactive) | -13.1%
CC(C)(C)c1cc(Cl)ccc1OCCCCn1ccnc1 | 99.7% (active) | 99.7%
O=C(COc1ccc(Cl)cc1)Nc1ccc(N2CCN(C(=O)c3ccco3)CC2)c(Cl)c1 | 0.893% (inactive) | -16.5%
CC(=O)c1cccc(Nc2cc(C)nc3c2ccc2ccccc23)c1 | 10.9% (inactive) | -33.8%
O=[N+]([O-])c1ccc(/C=N/n2c(CO)nc3ccccc32)s1 | 96.6% (active) | 97.7%
O=C(Nc1nnc(-c2ccc3c(c2)CCCC3)o1)c1ccccc1Br | 2.76% (inactive) | -9.29%
CN(C)CC1CC(C(C)(C)C)CCC1=O (stereo unspecified) | 63.9% (active) | 85.1%
CCCCOc1ccc(C(=O)Nc2nnc(-c3ccco3)o2)cc1 | 44.2% (active) | 26%
O=c1cc(Cc2ccccc2)nc2c(-c3ccccc3)c[nH]n12 | 93% (active) | 96.9%
O=C(Nc1nnc(C2CCCCC2)s1)c1sc2ccccc2c1Cl | 0.622% (inactive) | -19.5%
O=C(/C=C/c1cccc([N+](=O)[O-])c1)c1cccs1 | 94.6% (active) | 96.5%
O=C(CC12CC3CC(CC(C3)C1)C2)Nc1ccc(F)c(Cl)c1 | 98.3% (active) | 95.1%
CCCCNC(=O)Nc1nnc(-c2ccc(Cl)cc2)o1 | 14.7% (inactive) | 4.64%
CCOc1ccc2c3c(c(=O)oc2c1OCC)CCCC3 | 31.8% (active) | 41.4%
COc1ccc(-c2nsc(SCC(=O)NCC3CCCO3)n2)cc1 (stereo unspecified) | 95.7% (active) | 76.1%
Brc1c(OCCCn2ccnc2)ccc2ccccc12 | 98.3% (active) | 99%
Clc1ccc(SCCCn2ccnc2)cc1 | 100% (active) | 99.6%

Compound | inhibition [1] | inhibition [2]
Cc1cc(Cl)ccc1NC(=O)CCc1ccc(S(=O)(=O)NC(C)C)cc1 | 94.8% (active) | 83.1%
COC(=O)COc1ccc(-c2ccc(C)cc2)cc1 | 35.7% (active) | 70.9%
O=C(Nc1nc2c(s1)CCCC2)c1ccc(Br)s1 | 42.7% (active) | 18.9%
COC(=O)CSc1nc2c(c(-c3ccco3)c1C#N)CCCC2 | 2.74% (inactive) | -22.6%
O=C(Nc1nnc(-c2cccs2)o1)c1ccco1 | -2.8% (inactive) | -18.4%
Cc1cc(C)c(-n2c(O)c(/C=C3\C=CC=N3)c(=O)[nH]c2=O)c(C)c1 | 97.7% (active) | 98.6%
CCOC(=O)CSc1cc(C)nc2ccc(C)cc12 | 96.8% (active) | 99.3%
O=C1c2cccc3cccc(c23)C(=O)N1CCN1CCN(CC(O)COc2ccccc2Cl)CC1 (stereo unspecified) | -4.11% (inactive) | -8.38%
CCCC(=O)Nc1nnc(-c2ccc(C)cc2C)o1 | 2.17% (inactive) | 26.4%
COc1ccc(Nc2cc(C)nc3c2ccc2ccccc23)cc1 | 18.8% (inactive) | 19.5%
CCOC(=O)CCc1c(C)c(C#N)c2[nH]c3ccccc3n2c1=O | 98.3% (active) | 96.2%
COC(=O)c1ccc(NC(=O)CC23CC4CC(CC(C4)C2)C3)cc1 | 5.38% (inactive) | -0.346%
COc1ccc(-c2nc(NC(=O)c3ccccc3)n[nH]2)cc1OC | 97.2% (active) | 96.7%
COc1ccc2c(c1)CCC1Sc3ccccc3N=C21 (stereo unspecified) | 1.21% (inactive) | 17%
O=C(c1cccs1)N(CCCn1ccnc1)c1nc2c(F)cc(F)cc2s1 | 73.3% (active) | 81.6%
Cc1cccc(-c2nsc(SCC(=O)NCC3CCCO3)n2)c1 (stereo unspecified) | 94.3% (active) | 76.8%
CCC(C)c1ccc(O)c(NC(=S)NC(=O)c2ccc(-c3ccc(Cl)cc3)o2)c1 (stereo unspecified) | 74.3% (active) | 78.2%
CCC(C)NCCOc1ccc(C(C)(C)c2ccccc2)cc1 (stereo unspecified) | 98% (active) | 94.4%
CC(C)OC(=O)CSc1nnc(-c2ccc(N(C)C)cc2)o1 | 81.3% (active) | 91.9%
CCOc1cc(CNCCO)cc(Br)c1OCc1ccc(Cl)cc1Cl | 37.7% (active) | 41.3%
